PubChem BioAssay (NCATS)
Values joined by “and” are separate entries in the source; they are usually repeats but may differ in a detail not shown here. Equal entries are not always repeated. Inconclusive results are not listed. A call without a number means that no potency is given here. Unmarked numbers belong to inactive results. Active and inactive are the calls of the source. The call rests on the fitted dose curve; in most records, active means well fitted curve in the direction sought with a large enough effect; inconclusive means small, poorly fitted or top-dose-only effect, or another doubt; inactive means no such curve, though single readings can be large; an effect the other way counts as inactive or inconclusive. Peptide text beside a SMILES is read from it.

Assays:
[1] = qHTS of pediatric cancer cell lines to identify multiple opportunities for drug repurposing: Primary screen for NB-EBc1 cells (AID 1347095); further: potency means the concentration at half of the fitted maximal effect
Outline: (§1)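 Plated cells (500-1,000 per well, growth media) were allowed to settle for 5 hours, treated with compound dilutions for 48 hours, then lysed with CellTiter-Glo for 15 min at room temperature before luminescence reading.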

[2] = qHTS of pediatric cancer cell lines to identify multiple opportunities for drug repurposing: Primary screen for U-2 OS cells (AID 1347096); further: nearly all actives have a fitted effect of over 50% in size; further: potency means the concentration at half of the fitted maximal effect
Outline: (§2)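 Cells (500-1,000/well) rested 5 h, then received compounds for 48 h; metabolically active cells were measured by CellTiter-Glo luminescence. Final concentrations spanned up to 46 µM (MIPE, 11-point) or 0.59 nM-46 µM (NPC, 8-point) in primary screens, 11-point in follow-ups.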

[3] = qHTS of pediatric cancer cell lines to identify multiple opportunities for drug repurposing: Primary screen for Saos-2 cells (AID 1347097); further: nearly all actives have a fitted effect of over 40% in size; further: potency means the concentration at half of the fitted maximal effect
Outline: as §1

[4] = qHTS of pediatric cancer cell lines to identify multiple opportunities for drug repurposing: Primary screen for NB1643 cells (AID 1347099); further: nearly all actives have a fitted effect of over 50% in size; further: potency means the concentration at half of the fitted maximal effect
Outline: as §1

[5] = qHTS of pediatric cancer cell lines to identify multiple opportunities for drug repurposing: Primary screen for LAN-5 cells (AID 1347100)
Outline: as §2

[6] = qHTS of pediatric cancer cell lines to identify multiple opportunities for drug repurposing: Primary screen for BT-12 cells (AID 1347101); further: nearly all actives have a fitted effect of over 25% in size; further: potency means the concentration at half of the fitted maximal effect
Outline: as §2

[7] = qHTS of pediatric cancer cell lines to identify multiple opportunities for drug repurposing: Primary screen for Rh18 cells (AID 1347102); further: nearly all actives have a fitted effect of over 65% in size; further: potency means the concentration at half of the fitted maximal effect
Outline: as §2

[8] = qHTS of pediatric cancer cell lines to identify multiple opportunities for drug repurposing: Primary screen for OHS-50 cells (AID 1347103); further: nearly all actives have a fitted effect of over 40% in size; further: potency means the concentration at half of the fitted maximal effect
Outline: as §2

[9] = qHTS of pediatric cancer cell lines to identify multiple opportunities for drug repurposing: Primary screen for RD cells (AID 1347104); further: nearly all actives have a fitted effect of over 55% in size; further: potency means the concentration at half of the fitted maximal effect
Outline: as §1

[10] = qHTS of pediatric cancer cell lines to identify multiple opportunities for drug repurposing: Primary screen for SK-N-SH cells (AID 1347098); further: nearly all actives have a fitted effect of over 65% in size; further: potency means the concentration at half of the fitted maximal effect
Outline: as §2

| Structure (SMILES) | Potency [1] | Potency [2] | Potency [3] | Potency [4] | Potency [5] | Potency [6] | Potency [7] | Potency [8] | Potency [9] | Potency [10] |
| --- | --- | --- | --- | --- | --- | --- | --- | --- | --- | --- |
| Cc1ncc([N+](=O)[O-])n1CC(C)O (stereo unspecified) | inactive | inactive | inactive | inactive | inactive | inactive | inactive | inactive | inactive | – |
| C[Se]CCC(N)C(=O)O (stereo unspecified) | inactive | inactive | inactive | – | inactive | inactive | inactive | inactive | inactive | inactive |
| CCOC(=O)C(C)Oc1cccc2c(=O)n(CC(=O)Nc3ccc4c(c3)OCCO4)ccc12 (stereo unspecified) | inactive | inactive | inactive | – | inactive | inactive | inactive | – | inactive | inactive |
| CCOc1cc(CC(=O)N[C@@H](CC(C)C)c2ccccc2N2CCCCC2)ccc1C(=O)O | inactive | inactive | inactive | – | inactive | inactive | inactive | – | inactive | inactive |
| Nc1ncn([C@H]2C[C@H](O)[C@@H](CO)O2)c(=O)n1 | inactive | inactive | inactive | inactive | inactive | inactive | inactive | – | – | – |
| N=C(N=C(N)N)N1CCOCC1 | inactive | inactive | inactive | inactive | inactive | inactive | inactive | inactive | inactive | – |
| CN(C)CCc1c[nH]c2ccc(Cn3cncn3)cc12 | inactive | inactive | 11.8 µM (active) | inactive | inactive | – | inactive | – | inactive | inactive |
| COC(=O)[C@H](Cc1ccccc1)NC(=O)[C@@H](N)CC(=O)O (H-Asp-Phe-OMe) | inactive | inactive | inactive | inactive | inactive | inactive | inactive | inactive | inactive | – |
| Oc1ccc(OCc2ccccc2)cc1 | inactive | inactive | inactive | inactive | inactive | inactive | inactive | inactive | inactive | – |
| O=C(O)c1cn(-c2ccc(F)cc2)c2cc(N3CCNCC3)c(F)cc2c1=O | inactive | inactive | inactive | inactive | inactive | inactive | inactive | inactive | inactive | – |
| C[C@H](Cn1cnc2c(N)ncnc21)OCP(=O)(O)O | inactive | inactive | inactive | inactive | inactive | inactive | inactive | inactive | inactive | – |
| CC(S)C(=O)NCC(=O)O (stereo unspecified) | inactive | inactive | inactive | – | inactive | inactive | inactive | – | inactive | inactive |
| Nc1ccn([C@@H]2O[C@H](CO)[C@@H](O)C2O)c(=O)n1 (stereo partly specified) | inactive | inactive | inactive | inactive | inactive | inactive | inactive | inactive | inactive | – |
| c1cnc2cc3c(cc2n1)C1CNCC3C1 | inactive | inactive | inactive | – | – | inactive | inactive | – | inactive | inactive |
| CC1=C(C)C(=O)C(C(CCCCCC(=O)O)c2ccccc2)=C(C)C1=O (stereo unspecified) | inactive | inactive | inactive | – | inactive | inactive | inactive | inactive | inactive | inactive |
| COc1ccccc1N1CCN(CCN(C(=O)C2CCCCC2)c2ccccn2)CC1 | 6.62 µM (active) | inactive | inactive | – | inactive | – | inactive | inactive | inactive | inactive |
| CC(=O)NC[C@H]1CN(c2ccc(N3CCOCC3)c(F)c2)C(=O)O1 | inactive | inactive | inactive | inactive | inactive | inactive | inactive | inactive | inactive | – |
| CCOC(=O)C1=C(O)C(=O)N(Cc2ccccc2)C1 | inactive | inactive | inactive | inactive | inactive | inactive | inactive | inactive | inactive | – |
| CCCCCCCCCCCCCCCCCCCCCCO | inactive | inactive | inactive | inactive | inactive | inactive | inactive | inactive | inactive | – |
| Cc1cc(=O)oc2cc(O)ccc12 | inactive | inactive | inactive | inactive | inactive | inactive | inactive | inactive | inactive | – |
| Cc1nc(-c2ccc(OCC(C)C)c(C#N)c2)sc1C(=O)O | inactive | inactive | inactive | inactive | inactive | inactive | inactive | – | inactive | – |
| CC(C)Oc1ccc2c(=O)c(-c3ccccc3)coc2c1 | inactive | inactive | inactive | inactive | inactive | – | inactive | – | inactive | inactive |
| O=C(NC(Cc1cc(=O)[nH]c2ccccc12)C(=O)O)c1ccc(Cl)cc1 (stereo unspecified) | inactive | inactive | inactive | – | inactive | inactive | inactive | inactive | inactive | inactive |

| Structure (SMILES) | Potency [1] | Potency [2] | Potency [3] | Potency [4] | Potency [5] | Potency [6] | Potency [7] | Potency [8] | Potency [9] | Potency [10] |
| --- | --- | --- | --- | --- | --- | --- | --- | --- | --- | --- |
| CN(C)c1ccc(O)c2c1C[C@H]1C[C@H]3[C@H](N(C)C)C(=O)C(C(N)=O)=C(O)[C@@]3(O)C(=O)C1=C2O | inactive | inactive | inactive | inactive | – | – | inactive | inactive | inactive | inactive |
| O=C(OC1C[C@H]2CC[C@@H](C1)[N+]21CCCC1)C(O)(c1ccccc1)c1ccccc1 (stereo partly specified) | inactive | inactive | inactive | 10.5 µM (active) | inactive | inactive | inactive | – | inactive | – |
| CN(c1nccc(=O)[nH]1)C1CCN(c2nc3ccccc3n2Cc2ccc(F)cc2)CC1 | inactive | inactive | inactive | – | – | inactive | inactive | – | inactive | inactive |
| COc1cc2c(cc1OC)C1CC(=O)C(CC(C)C)CN1CC2 (stereo unspecified) | inactive | inactive | inactive | inactive | inactive | inactive | inactive | inactive | inactive | – |
| COc1ccc2cc([C@H](C)C(=O)O)ccc2c1 | inactive | inactive | inactive | inactive | inactive | inactive | inactive | inactive | inactive | – |
| Cc1ccc(C)c(OCCCC(C)(C)C(=O)O)c1 | inactive | inactive | inactive | – | inactive | – | inactive | inactive | inactive | inactive |
| CNC[C@@H](O)[C@@H](O)[C@H](O)[C@H](O)CO | inactive | inactive | inactive | inactive | inactive | inactive | inactive | inactive | inactive | – |
| CC(C)c1ccc2oc3nc(N)c(C(=O)O)cc3c(=O)c2c1 | inactive | inactive | inactive | inactive | inactive | inactive | inactive | – | inactive | – |
| O=C(O)c1cccc(-c2noc(-c3ccccc3F)n2)c1 | inactive | inactive | inactive | – | inactive | inactive | inactive | inactive | inactive | inactive |
| Cc1ccc(S(=O)(=O)NC(=O)NN2CC3CCCC3C2)cc1 (stereo unspecified) | inactive | inactive | 7.5 µM (active) and 18.7 µM (active) | inactive | – | inactive | inactive | – | – | inactive |
| CCOC(=O)C1=C[C@@H](OC(CC)CC)[C@H](NC(C)=O)[C@@H](N)C1 | inactive | inactive | inactive | inactive | inactive | inactive | inactive | – | inactive | – |
| COc1cc(Nc2c(C#N)cnc3cc(OCCCN4CCN(C)CC4)c(OC)cc23)c(Cl)cc1Cl | inactive | 21.1 µM (active) | 8.33 µM (active) | – | – | 27.6 µM (active) | – | 19.5 µM (active) and 2.17 µM (active) | 15 µM (active) and 14.8 µM (active) | 6.12 µM (active) |
| COc1ccc(C2(C#N)CCC(C(=O)O)CC2)cc1OC1CCCC1 (stereo unspecified) | inactive | inactive | inactive | 11.8 µM (active) | inactive | inactive | inactive | inactive | inactive | – |
| O=C(c1ccccc1)c1ccc2n1CCC2C(=O)O (stereo unspecified) | inactive | inactive | inactive | inactive | inactive | inactive | inactive | – | inactive | – |
| C=CCc1cc(OC)c(O)c(C(=O)NCCO)c1 | inactive | inactive | inactive | inactive | inactive | inactive | inactive | inactive | inactive | – |
| CC1(C)C(=O)N(CCN2CCC(C(=O)c3ccc(F)cc3)CC2)c2ccccc21 | inactive | inactive | inactive | – | inactive | – | inactive | inactive | inactive | – |
| Cc1ccc(NC(=O)c2ccc(CN3CCN(C)CC3)cc2)cc1Nc1nccc(-c2cccnc2)n1 | inactive | inactive | inactive | inactive | inactive | – | inactive | 17.4 µM (active) | – | – |
| Cc1nc(Nc2ncc(C(=O)Nc3c(C)cccc3Cl)s2)cc(N2CCN(CCO)CC2)n1 | inactive | 18.7 µM (active) and 13.3 µM (active) | – | inactive | inactive | – | 0.0335 µM (active) | 24.3 µM (active) and 12.3 µM (active) | – | – |
| NCCCCNCCCN | inactive | inactive | – | 4.18 µM (active) | – | inactive | inactive | – | inactive | 7.64 µM (active) |
| O=c1c(O)c(-c2cc(O)c(O)c(O)c2)oc2cc(O)cc(O)c12 | inactive | inactive | – | inactive | inactive | inactive | inactive | – | inactive | – |
| O=C(NCCO[N+](=O)[O-])c1cccnc1 | inactive | inactive | inactive | – | inactive | inactive | inactive | inactive | inactive | – |
| Cc1cc2cc3c(C)cc(=O)oc3c(C)c2o1 | inactive | inactive | inactive | – | inactive | inactive | inactive | inactive | – | – |
| CN(C)CCCC1(c2ccc(F)cc2)OCc2cc(C#N)ccc21 (stereo unspecified) | inactive | inactive | – | 16.6 µM (active) | inactive | inactive | inactive | inactive | 29.6 µM (active) | – |
